FBW7 act = activators of human E3 ligase FBW7. AlphaScreen FBW7–phospho-cyclin E peptide binding, activator screen. normalized activity (activation), % at 26.1 µM. 650,000 compounds, 0.13% hits. AID 1259310; in the data active means normalized activity above about 1.9%;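 further: purified mutant Fbw7 with reduced substrate affinity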
Target sequence (Q969H0 whole entry, looked up): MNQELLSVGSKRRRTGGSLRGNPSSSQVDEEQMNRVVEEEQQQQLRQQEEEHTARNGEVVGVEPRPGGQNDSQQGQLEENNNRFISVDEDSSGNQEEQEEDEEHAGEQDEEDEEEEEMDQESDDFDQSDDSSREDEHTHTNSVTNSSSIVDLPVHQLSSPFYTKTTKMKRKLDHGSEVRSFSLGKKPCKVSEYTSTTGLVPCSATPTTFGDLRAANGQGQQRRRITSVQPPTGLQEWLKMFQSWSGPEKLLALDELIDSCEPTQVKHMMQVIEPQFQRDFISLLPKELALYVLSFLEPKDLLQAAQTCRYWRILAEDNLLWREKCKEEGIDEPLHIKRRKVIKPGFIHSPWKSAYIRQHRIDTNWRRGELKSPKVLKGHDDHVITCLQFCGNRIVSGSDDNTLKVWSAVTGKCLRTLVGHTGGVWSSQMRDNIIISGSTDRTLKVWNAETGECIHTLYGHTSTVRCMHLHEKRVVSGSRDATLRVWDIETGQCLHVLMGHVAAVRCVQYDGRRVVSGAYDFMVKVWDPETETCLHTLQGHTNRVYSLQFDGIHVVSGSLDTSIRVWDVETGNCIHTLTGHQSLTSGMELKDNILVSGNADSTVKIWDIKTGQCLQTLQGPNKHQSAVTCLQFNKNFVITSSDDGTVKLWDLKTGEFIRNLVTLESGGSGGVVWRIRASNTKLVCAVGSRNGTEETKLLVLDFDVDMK
GPR151 activ = human GPR151 activation | 650,000 compounds, 1% hits | activation, % at 11.2 µM | PathHunter beta-arrestin GPR151 cells, luminescence | Q8TDV0; in the data active means activation above about 4.9%;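 further: 0% = median of compound wells and 100% = cells with positive control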
TEAD-YAP inh = TEAD-YAP interaction inhibition | HEK-TIYL cells, TEAD-Gal4/YAP UAS-luciferase luminescence | 640,000 compounds, 1.4% hits | inhibition, % at 9.12 µM; in the data active means inhibition above about 32%;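 further: 0% = median of test compound wells and 100% = reference inhibitor wells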
MITF primary = inhibitors of human MITF. O75030. AlphaScreen MITF homodimerization, bead proximity signal. inhibition, % at 2.6 µM. 650,000 compounds, 0.91% hits. AID 1259374; in the data active means inhibition above about 50%;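 further: 0% = vehicle wells with protein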
* marks the source's active call; other numbers are inactive results. Rows were chosen to be rich in hits. Some 3.5% of all compounds tested hit in one or more screens of this group.

SMILES	FBW7 act	GPR151 activ	TEAD-YAP inh	MITF primary
COCCN1C(=O)/C(=C\c2cc(C)n(-c3ccc(Cl)cc3)c2C)C(C(=O)OC)=C1C	0	-1	-6	15
CC(C)Cc1nc(N2CCN(C)CC2)c2nnn(Cc3ccccc3)c2n1	0	-1	11	36
Cc1ccc(-c2nc3ccccc3c(=O)n2NC(=O)c2ccccc2[N+](=O)[O-])cc1C	0	-2	5	3
COc1ccc(C(=O)/C(=C\c2ccc(OC)c(OC)c2)c2nc3ccccc3o2)cc1	0	2	43*	7
COC(CN(C)C1=NC(=O)/C(=C\c2ccc(SC)cc2)S1)OC	0	-1	42*	5
FC(F)(F)c1ccc(Cn2cnc3c(NCCOc4ccccc4)nc(-c4ccc(N5CCOCC5)nc4)nc32)cc1	2.0*	0	8	20
NC(=O)Cn1c(=O)n(CCCCC(=O)NC2CCCC2)c(=O)c2ccccc21	0	3	0	6
C#CCN1C(=O)C(=O)c2cc(Br)ccc21	1	1	53*	14
CN(C)c1ccc(CC(=O)c2nc3ccccc3s2)cc1	0	-2	34*	10
CN(CC(=O)NC1CCCCCC1)c1nnc(N2CCCC2=O)s1	1	-2	-2	9
CCOC(=O)c1oc2ccccc2c1NC(=O)c1ccccc1OCC	0	0	53*	7
COc1cc(/C=C2\C(=O)N(C)C(=O)N(c3ccccc3)C2=O)cc(OC)c1O	0	0	-4	-14
COc1ccc(/C=C/C(=O)Nc2ccccc2F)cc1	0	-11	80*	10
N[C@H]1CCC[C@@H](C(=O)Nc2ccc3cnccc3c2)C1	0	1	8	39
O=c1c(-c2ccc(Cl)cc2)c(N2CCN(c3ccccc3F)CC2)c1=O	0	1	42*	17
COc1ccc(-n2nc(C(=O)NCC(=O)NCC3COc4ccccc4O3)c3ccccc3c2=O)cc1OC (centres undefined)	0	0	36*	-2
O=C(Nc1nc2c(s1)CCCC2)c1ccccc1I	0	2	-75	-2
N#C/C(=C\c1ccc(O)cc1O)c1nc2ccccc2[nH]1	0	-5	-33	-4
CP(=O)(O)c1nccn1-c1ccccn1	0	1	-8	-9
O=C(COc1ccc(Cl)cc1)n1nnc2ccccc21	0	0	-5	10
NS(=O)(=O)c1ccc(CCNc2ncnc3sc(-c4ccccc4)cc23)cc1	0	-2	42*	1
CCCCN1CCC(Nc2ccccc2)(C(N)=O)CC1	0	1	11	8
COc1ccc(-c2cc(-c3ccccc3)c(=O)[nH]n2)cc1	0	-1	11	0
O=C(Nc1ccc(Cl)cc1)Nc1ccc(S(=O)(=O)Nc2ncccn2)cc1	2.5*	-1	-2	-23
O=C(CCC(=O)N(c1ccccc1)c1ccccc1)OCC(=O)c1ccc(Cl)cc1	0	0	-2	15
SMILES	FBW7 act	GPR151 activ	TEAD-YAP inh	MITF primary
O=C(c1ccc2c(=O)n(-c3ccccc3)c(=S)[nH]c2c1)N1CCOCC1	0	-1	-5	-2
O=C(CSc1nc2ccccc2o1)Nc1ccc(Cl)c(Cl)c1	0	0	2	8
COc1ccc(OC)c(-n2c(C)cc(/C=C3/C(=N)N4C=C(C)SC4=NC3=O)c2C)c1	0	1	47*	7
CCN1C(=O)S/C(=C\c2ccc(Cl)cc2)C1=O	0	0	-10	8
CCCn1c(=S)[nH]c2cc(C(=O)NC(C)CC)ccc2c1=O (centres undefined)	0	1	9	3
CNC1=C(N(Cc2ccc(Cl)c(Cl)c2)C(C)=O)C(=O)c2ccccc2C1=O	0	-2	83*	10
CCC1SC2=NC(C)=C(C(=O)OC)C(c3ccccc3Br)N2C1=O (centres undefined)	0	2	9	18
COc1ccc(S(=O)(=O)Oc2ccccc2NC(C)=O)cc1C	0	1	45*	-7
O=C1c2ccncc2C(=O)N1c1ccc(-c2nc3ccccc3[nH]2)cc1	0	-5	-43	-3
Nn1c2ccccc2n2cc(-c3ccc(Cl)cc3)nc12	1	-6	56*	4
CC(=O)NC(c1ccc2cccnc2c1O)c1cccc2ccccc12 (centres undefined)	-2	0	82*	46

Source: PubChem (The Scripps Research Institute Molecular Screening Center)
